Measurements published in the supplement of paper PMC12340641.
Structures can show the parent of a compound that is named as a salt.

molecular target: IKZF1 (dCK*-IKZF1 fusion in HEK293FT) (UniProt Q13422); experiment: inhibition of IKZF1 HTRF signal (DMSO = 0%, pomalidomide 10 uM = 100%); higher = lower IKZF1 protein level; details: compound concentration: 5 uM, overnight (~20 h)
In short: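 After overnight treatment at 37 °C with 5 μM compound in single wells, HEK293FT cells (2000/well, 384-well) stably expressing an IKZF1 fusion were lysed for 30 min at room temperature. A commercial HTRF total-IKZF1 antibody kit was incubated with the lysate overnight, and the time-resolved FRET ratio at 665/620 nm was corrected for background. Data are given as percent inhibition of IKZF1 signal relative, on each plate, to vehicle and a reference degrader, set at 0% and 100% respectively.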

Sequence of IKZF1 (dCK*-IKZF1 fusion in HEK293FT) (Q13422 whole entry, looked up, the tested form may be a part): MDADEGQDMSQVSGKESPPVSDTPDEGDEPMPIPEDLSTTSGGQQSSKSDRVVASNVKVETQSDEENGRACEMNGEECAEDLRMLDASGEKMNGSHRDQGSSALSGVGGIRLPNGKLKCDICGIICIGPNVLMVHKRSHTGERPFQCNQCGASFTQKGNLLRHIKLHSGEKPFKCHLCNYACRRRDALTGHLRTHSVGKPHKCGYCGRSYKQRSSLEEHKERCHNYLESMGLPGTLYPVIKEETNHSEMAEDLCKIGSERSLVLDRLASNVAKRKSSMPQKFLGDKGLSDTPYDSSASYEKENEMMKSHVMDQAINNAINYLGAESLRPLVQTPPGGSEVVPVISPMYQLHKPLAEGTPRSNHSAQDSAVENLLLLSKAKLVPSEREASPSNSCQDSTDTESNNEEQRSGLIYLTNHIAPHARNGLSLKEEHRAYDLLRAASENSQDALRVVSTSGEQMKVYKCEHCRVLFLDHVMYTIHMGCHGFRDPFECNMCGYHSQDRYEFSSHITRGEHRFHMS

SMILES | inhibition of IKZF1 HTRF signal
CN1CCN(CCCN2c3ccccc3Sc3ccc(Cl)cc32)CC1 | -26.7%
Cc1cc(Nc2ncc(Cl)c(Nc3ccccc3S(=O)(=O)C(C)C)n2)c(OC(C)C)cc1C1CCN(CC(=O)NCCOCCOCCOCCOCCOCCNc2cccc3c2C(=O)N(C2CCC(=O)NC2=O)C3=O)CC1 (configuration not stated) | 54.5%
O=c1c(O)c(-c2cc(O)c(O)c(O)c2)oc2cc(O)cc(O)c12 [Myricetin (Cannabiscetin)] | 18.8%
CC(=O)Oc1ccccc1C(=O)Nc1ncc([N+](=O)[O-])s1 | 22.3%

system: HEK293FT dCK*-only; experiment: relative growth in counter assay (no AraC = 100%, AraC + DMSO = 0%); higher = more growth rescue independent of IKZF1; details: compound concentration: 5 uM; AraC concentration: 0.3 uM; overnight pretreatment + 4 days AraC
In short: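 Counter assay in HEK293FT cells expressing dCK* alone (300/well, 384-well). Cells received 5 μM compound 2 h after seeding, then after overnight at 37 °C a nucleoside suicide substrate at 0.3 μM plus medium for 4 days. On day 5, Hoechst 33342-stained nuclei were counted by imaging. Relative growth was normalised per plate to wells without suicide substrate (100%) and substrate plus vehicle (0%).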

SMILES | relative growth in counter assay
COc1cc([C@@H]2c3cc4c(cc3[C@@H](O[C@@H]3O[C@@H]5CO[C@@H](C)O[C@H]5[C@H](O)[C@H]3O)[C@H]3COC(=O)[C@H]23)OCO4)cc(OC)c1OP(=O)(O)O [Etoposide phosphate] | -33.9%
COC(=O)C1=C(C)NC(C)=C(C(=O)OC(C)C)C1c1cccc2nonc12 (configuration not stated) [isradipine] | -4.67%
CC1(C)C(=O)N=C2C1=C(O)C(=O)c1ccccc12 | -34.8%
CO[C@H]1CC[C@H](N2C(=O)CNc3ncc(-c4ccc(C(C)(C)O)nc4)nc32)CC1 | -9.67%
CN(C)CC(O)Cn1c2ccc(Br)cc2c2cc(Br)ccc21 (configuration not stated) [wiskostatin] | -9.92%
CCC1/C=C(\C)CC(C)CC(OC)C2OC(O)(C(=O)C(=O)N3CCCCC3C(=O)OC(/C(C)=C/C3CCC(O)C(OC)C3)C(C)C(O)CC1=O)C(C)CC2OC (configuration not stated) [Ascomycin (FK520)] | 22.2%
CCc1nc(N)nc(N)c1-c1ccc(Cl)cc1 [Pyrimethamine] | 3.76%
O=C(Nc1ccc(C(O)(C(F)(F)F)C(F)(F)F)cc1)c1ccc(C(F)(F)F)cc1 | 49.3%
FC(F)(F)c1ccccc1-c1cc(C(F)(F)F)c2[nH]c(C3=NOC4(CCCCC4)C3)nc2c1 | -7.93%
CCN1CCN(Cc2ccc(-c3cc4c(N[C@H](C)c5ccccc5)ncnc4[nH]3)cc2)CC1 | -18.1%
CCCCCCCCCCCCCCCC[N+](C)(C)CCN(Cc1ccc(OC)cc1)c1ncccn1 [thonzonium bromide] | -31%
CC[C@@]1(O)C(=O)OCc2c1cc1n(c2=O)Cc2cc3cc(O)ccc3nc2-1 [10-Hydroxycamptothecin] | -34%
O=C(N/N=C/c1ccccc1O)c1ccccc1O | 0.05%
O=[N+]([O-])c1ccc2nc(COCc3nc4ccc([N+](=O)[O-])cc4[nH]3)[nH]c2c1 | -3.14%
C[C@H](NCc1ccc(OCc2ccccc2F)cc1)C(N)=O [priralfinamide] | -0.94%
COc1cc([C@@H]2c3cc4c(cc3[C@@H](O[C@@H]3O[C@@H]5COC(c6cccs6)O[C@H]5[C@H](O)[C@H]3O)[C@H]3COC(=O)C23)OCO4)cc(OC)c1O (some centres not stated) [Teniposide] | -34.3%
NC(=O)Nc1sc(-c2ccc(F)cc2)cc1C(N)=O | -26.8%
CCc1c2c(nc3ccc(OC(=O)N4CCC(N5CCCCC5)CC4)cc13)-c1cc3c(c(=O)n1C2)COC(=O)[C@]3(O)CC [irinotecan] | -35.4%
CN(C)CCCN1c2ccccc2Sc2ccc(C(F)(F)F)cc21 | 6.11%

SMILES | relative growth in counter assay
Clc1ccc(COC(Cn2ccnc2)c2ccc(Cl)cc2Cl)c(Cl)c1 (configuration not stated) [Miconazole] | 1.72%
CC(=O)Nc1ncc([N+](=O)[O-])s1 | 5.87%
Nc1ncn([C@@H]2O[C@H](CO)[C@@H](O)[C@H]2O)c(=O)n1 | -13.2%
Clc1ccc(CSC(Cn2ccnc2)c2ccc(Cl)cc2Cl)cc1 (configuration not stated) [Sulconazole Nitrate] | -8.02%
CN(C)CCN1C(=O)c2cccc3cc(N)cc(c23)C1=O [Amonafide] | -32.4%
C=C1/C(=C\C=C2/CCC[C@]3(C)[C@@H]([C@H](C)CCCC(C)(C)O)CC[C@@H]23)C[C@@H](O)C[C@@H]1O [Calcitriol] | -0.18%
C=C1/C(=C\C=C2/CCC[C@]3(C)[C@@H]([C@H](C)CCCC(C)(C)O)CC[C@@H]23)C[C@@H](O)C[C@@H]1O [Calcitriol (Rocaltrol)] | 31.2%
c1ccc(C(NCCNC(c2ccccc2)c2ccccc2)c2ccccc2)cc1 | 3.27%
CCS(=O)(=O)N(C)[C@@H]1c2cc(C#N)ccc2OC(C)(C)[C@H]1O.CCS(=O)(=O)N(C)[C@H]1c2cc(C#N)ccc2OC(C)(C)[C@@H]1O (racemic) [chromanol-(+/-)] | 1.25%
O=C1c2ccccc2-c2n[nH]c3cccc1c23 [pyrazolanthrone] | -9.29%
CCCCCCCCCCCC1=C(O)C(=O)C=C(O)C1=O [embelin] | -6.94%
O=c1n(CC2CO2)c(=O)n(CC2CO2)c(=O)n1CC1CO1 (configuration not stated) [Triglycidyl isocyanurate] | -31.7%
Cc1cc(C)c(C2=NOC3C4CCC(C4)C23)c(C)c1 (configuration not stated) | 1.92%
O=C1Nc2ccc(I)cc2/C1=C/c1cc(Br)c(O)c(Br)c1 | 4.46%
COc1cccc2c1C(=O)c1c(O)c3c(c(O)c1C2=O)C[C@@](O)(C(=O)CO)C[C@@H]3O[C@H]1C[C@H](N)[C@@H](O)[C@H](C)O1 [Epirubicin Hydrochloride] | -34.5%
CN1CCN(CCCN2c3ccccc3Sc3ccc(Cl)cc32)CC1 | 4.19%
Cc1cc(Nc2ncc(Cl)c(Nc3ccccc3S(=O)(=O)C(C)C)n2)c(OC(C)C)cc1C1CCN(CC(=O)NCCOCCOCCOCCOCCOCCNc2cccc3c2C(=O)N(C2CCC(=O)NC2=O)C3=O)CC1 (configuration not stated) | 6.9%
O=c1c(O)c(-c2cc(O)c(O)c(O)c2)oc2cc(O)cc(O)c12 [Myricetin (Cannabiscetin)] | -1.64%
CC(=O)Oc1ccccc1C(=O)Nc1ncc([N+](=O)[O-])s1 | -5.9%
